Measured values from PubChem BioAssay (NCI).
About 79,000 compounds went through this panel and 15% of them were active in at least one assay; those are over-represented in the sample as a whole. Active and inactive are the calls of the source. Rule as the data show it: active = growth inhibition above about 70%; inactive = the rest.

Test: NCI Yeast Anticancer Drug Screen. Data for the rad14 strain (AID 159);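 also: 0% = growth of vehicle-treated control cultures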
Conditions: S. cerevisiae rad14 strain growth inhibition, hits give high values
Description: Growth inhibition of yeast strains with defined genetic alterations is measured as a screen for potential anti-cancer activity. Selected strains with alterations in DNA damage repair or cell cycle control were exposed to compounds and growth inhibition was measured relative to vehicle treated controls. The strain used in this assay is rad14

Row | SMILES | growth inhibition (at 1.2 µM) | growth inhibition (at 3.7 µM) | growth inhibition (at 11.0 µM) | growth inhibition (at 33.0 µM) | growth inhibition (at 100.0 µM)
1 | O=C(/C=C(\c1ccccc1)N1CC1)c1ccccc1 | -4% (inactive) | -1% (inactive) | 3% (inactive) | 40% (inactive) | 99% (active)
2 | COc1ccc(OC)c(/C=C/[N+](=O)[O-])c1 | 5% (inactive) | 7% (inactive) | 15% (inactive) | 39% (inactive) | 100% (active)
3 | CO[C@H](/C(C)=C/C=C/C(C)=C/c1coc(C)n1)[C@H](C)[C@H]1C[C@@H](O)[C@@]2(C)O[C@H]2/C=C/[C@@H](C)[C@@H]2C[C@@H](CC(=O)O2)C[C@H]2O[C@@H]2C(=O)O1 | -28% (inactive) | -17% (inactive) | -8% (inactive) | -8% (inactive) | 91% (active)
4 | COC1C(O)C(C)OC(OC2C(Oc3cccc4c(O)c5c(=O)oc6ccc(C)c7c(=O)oc(c34)c5c67)OC(C)C(O)C2O)C1O (stereo not given) | 5% (inactive) | 9% (inactive) | 20% (inactive) | 30% (inactive) | 32% (inactive)
5 | CC[C@@]1(O)C[C@H](OC2CC(N(C)C)C(O)C(C)O2)c2c(O)c3c(c(O)c2[C@H]1OC1CC(N(C)C)C(O)C(C)O1)C(=O)c1cccc(O)c1C3=O (stereo not given in full) | 15% (inactive) | 15% (inactive) | 17% (inactive) | 16% (inactive) | 83% (active)
6 | CCCCCCCCCCCCCCCCP(=O)(O)OCC(N)C(=O)O (stereo not given) | -67% (inactive) | -61% (inactive) | -55% (inactive) | -47% (inactive) | 93% (active)
7 | Nc1nnc(N)n1-n1c(N)nnc1N | -3% (inactive) | -3% (inactive) | -4% (inactive) | -6% (inactive) | 0% (inactive)
8 | O=C(O)C1C2CCC(C2)C1c1ccccc1 (stereo not given) | 0% (inactive) | 0% (inactive) | -5% (inactive) | -8% (inactive) | 13% (inactive)
